16 molecules from PubChem BioAssay (NCI) can be followed below.

Each structure is given as a SMILES string. About 83,000 compounds went through this panel and 20% of them were active in at least one assay; those are over-represented in the sample as a whole.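 Interpretation: 100, growth as untreated; towards 0, rising growth inhibition; 0, no net growth; 0 to -100, cell death. Compounds scoring below 10 were considered active.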 Unmarked numbers belong to inactive results. Active and inactive are the calls of the source.

Among the test systems are NCI-H23 lung; NCI-H226 lung; NCI-H322M lung; HOP-62 NSCLC; NCI-H460 lung; HOP-92 NSCLC; NCI-H522 lung; A549/ATCC NSCLC; 786-0 renal; COLO 205 colon.
Test in all cases: NCI-60 one-dose screen, 48 h (100 = growth as untreated, 0 = no growth, -100 = all killed)
Details in all cases: 10 µM unless noted

As for `CC(=O)[C@@]1(O)CC[C@H]2[C@@H]3CC[C@@H]4CC(=O)CC[C@]4(C)[C@H]3[C@@H](O)C[C@@]21C`, the growth was 96.9% in the assay on NCI-H23 lung; 95.9% in the assay on NCI-H226 lung; 105% in the assay on NCI-H322M lung; 74.2% in the assay with HOP-62 NSCLC; 110% in the assay on NCI-H460 lung; 84.3% in the assay on HOP-92 NSCLC. For the same molecule, the growth with NCI-H522 lung is 88.4%; with A549/ATCC NSCLC, 81.7%; with 786-0 renal, 99.2%; in the assay on COLO 205 colon, 95.3%.
Regarding `Cc1ccc(S(=O)(=O)NC(=O)NCCSSCCNC(=O)NS(=O)(=O)c2ccc(C)cc2)cc1`, the growth with NCI-H23 lung is 102%; in the assay with NCI-H226 lung, 91%; with NCI-H322M lung, 101%; in the assay with HOP-62 NSCLC, 105%; in the assay on NCI-H460 lung it was 103%; with HOP-92 NSCLC, 92.2%. The growth in the assay on NCI-H522 lung was 94.9%; with A549/ATCC NSCLC, 100%; in the assay with 786-0 renal, 104%; in the assay on COLO 205 colon, 129%.
Take `O=S(=O)(O)c1cccnc1`: the growth in the assay on NCI-H23 lung was 115%; in the assay on NCI-H226 lung it was 105%; with NCI-H322M lung it was 84.6%; with HOP-62 NSCLC, 114%; with NCI-H460 lung, 109%; in the assay on HOP-92 NSCLC, 142%. The growth in the assay on NCI-H522 lung is 109%; in the assay with A549/ATCC NSCLC, 125%; with 786-0 renal, 103%; with COLO 205 colon, 105%.
Turning to `CC(=O)/C(C)=N\OC(=O)Nc1ccccc1`, the growth in the assay on NCI-H23 lung was 93.8%; in the assay with NCI-H226 lung it was 104%; in the assay on NCI-H322M lung, 101%; in the assay with HOP-62 NSCLC, 94.8%; with NCI-H460 lung it was 107%; in the assay on HOP-92 NSCLC, 92.9%. Moreover, the growth in the assay with NCI-H522 lung is 98.3%; in the assay on A549/ATCC NSCLC, 103%; in the assay on 786-0 renal, 100%; in the assay on COLO 205 colon, 96.4%.
On to `Nc1ccc(F)c(Cl)c1F`, for which the growth in the assay with NCI-H23 lung was 103%; in the assay on NCI-H226 lung it was 91.3%; in the assay with NCI-H322M lung it was 110%; with HOP-62 NSCLC it was 112%; with NCI-H460 lung, 101%; in the assay on HOP-92 NSCLC it was 80%. For the same molecule, the growth in the assay with NCI-H522 lung is 108%; in the assay on A549/ATCC NSCLC it was 113%; with 786-0 renal it was 101%; with COLO 205 colon, 118%.
Turning to `NC(CCl)=NCC12CC3CC(CC(C3)C1)C2`, the growth in the assay with NCI-H23 lung is -7.12% (active); with NCI-H226 lung it was -0.0494% (active); in the assay on NCI-H322M lung, 20.1%; in the assay with HOP-62 NSCLC, -66.1% (active); with NCI-H460 lung, -57.6% (active); in the assay on HOP-92 NSCLC it was -37.6% (active). The growth is -58.7% (active) in the assay with NCI-H522 lung, -47.1% (active) in the assay with A549/ATCC NSCLC, -80.2% (active) in the assay with 786-0 renal and -96% (active) in the assay on COLO 205 colon.
In the case of `O=C(Nc1ccc([N+](=O)[O-])cc1)C(=O)Nc1ccc([N+](=O)[O-])cc1`, the growth is 100% in the assay on NCI-H23 lung; 96.9% in the assay with NCI-H226 lung; 101% in the assay with NCI-H322M lung; 81% in the assay on HOP-62 NSCLC; 103% in the assay with NCI-H460 lung; 95.4% in the assay on HOP-92 NSCLC. Also, the growth with NCI-H522 lung is 77.3%; in the assay with A549/ATCC NSCLC it was 67.7%; with 786-0 renal, 110%; in the assay on COLO 205 colon, 101%.
As for `CC(C)N1CC(=O)N2CSCC2C1=O` (stereo not given), the growth with NCI-H23 lung was 111%; with NCI-H226 lung it was 104%; in the assay on NCI-H322M lung, 115%; in the assay on HOP-62 NSCLC, 111%; in the assay with NCI-H460 lung it was 108%; in the assay on HOP-92 NSCLC, 126%. The growth is 102% in the assay with NCI-H522 lung, 103% with A549/ATCC NSCLC, 107% with 786-0 renal and 114% in the assay with COLO 205 colon.
Take `CC(C)(C)CC1(C)NC(=O)NC1=O` (stereo not given): the growth in the assay with NCI-H23 lung is 103%; in the assay on NCI-H226 lung, 112%; with NCI-H322M lung it was 126%; with HOP-62 NSCLC, 99.1%; with NCI-H460 lung it was 120%; in the assay with HOP-92 NSCLC it was 107%. Besides, the growth in the assay on NCI-H522 lung was 150%; with A549/ATCC NSCLC, 120%; with 786-0 renal, 98.7%; in the assay on COLO 205 colon, 135%.
For `O=C1NC(=O)/C(=C\c2ccncc2)N1`, the growth is 102% in the assay on NCI-H23 lung; 99.8% in the assay with NCI-H226 lung; 107% with NCI-H322M lung; 94.2% in the assay on HOP-62 NSCLC; 102% with NCI-H460 lung; 85.7% in the assay with HOP-92 NSCLC. Also, the growth in the assay on NCI-H522 lung was 94.7%; in the assay on A549/ATCC NSCLC, 106%; in the assay on 786-0 renal it was 106%; in the assay on COLO 205 colon it was 103%.
In the case of `CN(CCCN(C)CCC1CCCCC1)CCC1CCCCC1`, the growth was 64.1% in the assay with NCI-H23 lung; 66.9% in the assay with NCI-H226 lung; 94.6% with NCI-H322M lung; 57.3% with HOP-62 NSCLC; 29% in the assay with NCI-H460 lung; 21.3% in the assay on HOP-92 NSCLC. The growth in the assay with NCI-H522 lung was 69.6%; with A549/ATCC NSCLC, 83.7%; in the assay on 786-0 renal, 53.2%; in the assay with COLO 205 colon it was -81% (active).
Turning to `CCCCNc1ccc(-c2ccc(NCCCC)cc2)cc1`, the growth in the assay with NCI-H23 lung is 65.5%; in the assay on NCI-H226 lung it was 73.4%; with NCI-H322M lung, 95.9%; in the assay with HOP-62 NSCLC it was 91.2%; with NCI-H460 lung, 65.8%; in the assay with HOP-92 NSCLC it was 97.7%. The growth was 46.2% in the assay with NCI-H522 lung, 61.6% in the assay on A549/ATCC NSCLC, 58.9% with 786-0 renal and 111% in the assay with COLO 205 colon.
As for `OCc1cccnc1`, the growth was 100% with NCI-H23 lung; 103% in the assay on NCI-H226 lung; 106% in the assay with NCI-H322M lung; 99.8% in the assay on HOP-62 NSCLC; 103% with NCI-H460 lung; 98.4% in the assay on HOP-92 NSCLC. Also, the growth with NCI-H522 lung is 108%; in the assay with A549/ATCC NSCLC, 92.2%; in the assay on 786-0 renal, 107%; in the assay with COLO 205 colon, 107%.
As for `COc1nc2ccccc2s1`, the growth with NCI-H23 lung was 94.7%; with NCI-H226 lung, 97.3%; in the assay on NCI-H322M lung, 111%; in the assay on HOP-62 NSCLC, 114%; with NCI-H460 lung, 99.4%; in the assay with HOP-92 NSCLC, 99.2%. The growth in the assay on NCI-H522 lung is 96.3%; in the assay with A549/ATCC NSCLC it was 96.8%; in the assay with 786-0 renal it was 104%; with COLO 205 colon it was 93.1%.
Consider `COc1c(CNC(=O)CCl)cc2[nH]c(C)cc2c1CNC(=O)CCl`, for which the growth with NCI-H23 lung was 57.2%; in the assay on NCI-H226 lung, 69.4%; in the assay on NCI-H322M lung it was 67.4%; with HOP-62 NSCLC, 70.4%; in the assay with NCI-H460 lung, 31.5%; in the assay with HOP-92 NSCLC, 107%. For the same molecule, the growth in the assay on NCI-H522 lung is -2.03% (active); with A549/ATCC NSCLC, 56.4%; in the assay with 786-0 renal it was 68%; in the assay on COLO 205 colon it was 54.8%.
In the case of `Cc1onc(-c2c(F)cccc2Cl)c1-c1ncc(-c2ccc(Br)cc2)o1`, the growth is 42.1% in the assay on NCI-H23 lung; 73.1% in the assay on NCI-H226 lung; 61.9% with NCI-H322M lung; 59.3% in the assay with HOP-62 NSCLC; 4.75% (active) with NCI-H460 lung; 61.3% in the assay with HOP-92 NSCLC. Further, the growth with NCI-H522 lung is 41.9%; in the assay on A549/ATCC NSCLC it was 41.7%; in the assay with 786-0 renal, 10.7%; in the assay with COLO 205 colon, 49.6%.
